Laboratory results reported in PubChem BioAssay AID1942 (Johns Hopkins Ion Channel Center, 2009).
The whole screen tested about 2,400 compounds, of which about 580 (24%) were called active.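 Rule for the calls: active = activity change at or above the mean plus 3 SD of buffer wells without dofetilide, per plate; inactive = the rest.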 These entries were drawn from the full list.

What follows are compounds tested against Potassium voltage-gated channel subfamily KQT member 2 (Rattus norvegicus) (UniProt O88943) (assay: rat KCNQ2 channel activation by compounds alone, confirmation, counter-screen for hERG block protector project, cell-based, CHO, FluxOR thallium flux (AID 1942;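 note: normalized value minus buffer-control mean plus three SD of buffer wells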)). Details: CHO-KCNQ2 cells, FluxOR thallium flux fluorescence; at 10 µM; stronger effect = higher value.
Potassium voltage-gated channel subfamily KQT member 2 (Rattus norvegicus), sequence (O88943 whole entry, looked up): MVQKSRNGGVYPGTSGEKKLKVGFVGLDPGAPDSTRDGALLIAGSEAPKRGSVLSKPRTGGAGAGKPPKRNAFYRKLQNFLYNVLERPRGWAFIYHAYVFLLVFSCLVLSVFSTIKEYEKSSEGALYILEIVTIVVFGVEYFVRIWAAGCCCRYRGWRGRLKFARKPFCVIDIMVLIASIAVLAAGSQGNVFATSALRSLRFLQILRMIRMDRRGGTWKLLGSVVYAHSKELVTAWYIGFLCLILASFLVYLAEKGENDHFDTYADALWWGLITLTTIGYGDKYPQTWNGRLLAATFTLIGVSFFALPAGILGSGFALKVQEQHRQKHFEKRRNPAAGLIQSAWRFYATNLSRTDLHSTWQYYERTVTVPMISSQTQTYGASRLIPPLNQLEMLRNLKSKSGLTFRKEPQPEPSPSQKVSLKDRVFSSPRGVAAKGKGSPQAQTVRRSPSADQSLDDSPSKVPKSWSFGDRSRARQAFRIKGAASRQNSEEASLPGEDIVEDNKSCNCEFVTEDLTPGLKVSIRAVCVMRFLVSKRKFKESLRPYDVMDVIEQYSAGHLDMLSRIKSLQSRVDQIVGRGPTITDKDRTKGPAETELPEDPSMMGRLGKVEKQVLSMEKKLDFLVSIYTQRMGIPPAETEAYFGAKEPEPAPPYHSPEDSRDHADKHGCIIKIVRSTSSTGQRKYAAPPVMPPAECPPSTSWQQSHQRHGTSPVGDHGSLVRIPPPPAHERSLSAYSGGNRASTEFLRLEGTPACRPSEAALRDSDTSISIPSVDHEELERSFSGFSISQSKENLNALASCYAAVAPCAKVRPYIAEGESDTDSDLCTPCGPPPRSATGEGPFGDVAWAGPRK

Compound	activity change, less the hit threshold
Fc1ccccc1N1CCN(c2cnc3ccccc3n2)CC1	-14.5% (inactive)
COc1ccccc1CC(=O)Nc1ccc(OC)c(OC)c1	-12.4% (inactive)
Cc1ccsc1CN(C(=O)c1ccc([N+](=O)[O-])cc1)C1CCS(=O)(=O)C1 (configuration not stated)	-17.5% (inactive)
Cn1c(=S)[nH]c2sc3c(c2c1=O)CCC(C(C)(C)C)C3 (configuration not stated)	70.3% (active)
CCC1=NN(C(=O)c2ccc(Cl)cc2)C(O)(c2ccc(C)cc2)C1 (configuration not stated)	-12.6% (inactive)
Cc1ccc(CN2CCN(/N=C/c3ccc(O)c(O)c3)CC2)cc1	-3.7% (inactive)
CCCCN1C(=O)/C(=C2/Sc3ccc(Cl)cc3N2CC)SC1=S	-27.6% (inactive)
Cc1c(C)c2ccc(OCC(=O)N[C@@H](Cc3ccccc3)C(=O)O)cc2oc1=O	-10% (inactive)
COC(=O)c1cc(-c2ccc(C)cc2)n[nH]1	-3.5% (inactive)
O=C(/C=C/c1ccccc1)Nc1ccc(S(=O)(=O)N2CCOCC2)cc1	-12.6% (inactive)
Cc1ccc(C(=O)O)cc1-c1ccc(/C=C2\SC(=O)N(CC(=O)Nc3ccccc3)C2=O)o1	-22% (inactive)
Oc1ccc(Br)cc1-c1n[nH]c(=S)n1Cc1ccccc1	-4.7% (inactive)
O=C(CN1C(=O)NC(Cc2ccccc2)C1=O)Nc1ccccc1OC(F)F (configuration not stated)	-20.5% (inactive)
C/C(=N\Nc1cc(N2CCOCC2)ncn1)c1cccc([N+](=O)[O-])c1	-15.9% (inactive)
CCCOc1ccc(CN(CCC#N)C(=S)NC(=O)c2ccccc2)cc1	7.3% (active)
O=C(O)c1ccccc1NC(=O)C1CCN(S(=O)(=O)c2cccc3nsnc23)CC1	-7% (inactive)
O=C(CSc1nc2ccc(NC(=O)c3ccccc3C(=O)O)cc2s1)Nc1c(Cl)cccc1Cl	-7.3% (inactive)
CN(C)S(=O)(=O)c1cccc(C(=O)Nc2cccnc2)c1	-13.5% (inactive)
CCC(=O)N1CCN(c2nc(CC)nc3sc4c(c23)CCCC4)CC1	-43.7% (inactive)
O=[N+]([O-])c1ccc(Nc2ccc(Cl)cc2)nc1	3.5% (active)
O=C(CN1C(=O)c2cccc3cccc1c23)Nc1cccnc1	-28.6% (inactive)
O=C(NC(=S)Nc1cccc(Cl)c1N1CCCCC1)c1cccs1	-12.7% (inactive)
Cc1ccc(NC(=O)c2ccc(NC3=NC4CS(=O)(=O)CC4S3)cc2)cc1 (configuration not stated)	-20.8% (inactive)
CCCN(CCC)C(=S)NC(=O)c1ccc(Cl)cc1Cl	55% (active)
O=C(COc1ccccc1)Nc1ccc(F)cc1	-28.9% (inactive)

Compound	activity change, less the hit threshold
Cc1ccc(S(=O)(=O)N2CCOCC2)cc1NC(=O)COC(=O)c1cccnc1Cl	-22.8% (inactive)
O=c1cc(CN2CCN(S(=O)(=O)c3ccc4c(c3)OCCO4)CC2)c2ccc(O)cc2o1	-20% (inactive)
Cn1c(O)c(N=NC(=S)Nc2ccccc2F)c2cc(S(=O)(=O)N3CCOCC3)ccc21	-19.7% (inactive)
CCCCCCc1c(O)nc(SCC(=O)O)[nH]c1=O	-23.9% (inactive)
COc1ccc(NC(=O)N2CCN(c3ccc([N+](=O)[O-])cc3)CC2)cc1OC	-23.2% (inactive)
CCOc1ccc2[nH]cc(S(=O)(=O)c3ccc(F)cc3)c(=O)c2c1	-19.1% (inactive)
Fc1ccccc1-c1n[nH]c(=S)n1C1CC1	-17.8% (inactive)
CCCCNC(=O)COC(=O)c1ccc(NC(C)=O)cc1	-20.3% (inactive)
COC(=O)c1ccc(Oc2ccc(S(=O)(=O)N3CCCCC3)cc2N)cc1	-21% (inactive)
CCCCOC(=O)c1ccc(NC(=S)NC(=O)c2c(Cl)cnn2C)cc1	-10% (inactive)
CCN(CC)C(=O)CN1C(=O)C2CC=C(Cl)CC2C1=O (configuration not stated)	-12.3% (inactive)
Clc1ccc(Cc2ccccc2)nn1	-12.9% (inactive)
Cc1ccc(C(=O)Nc2nc(=O)n(C)s2)cc1	-12% (inactive)
CC(C)CNC(=S)NC(=O)c1ccc(Cl)cc1	-3.9% (inactive)
O=C(COC(=O)c1cc(NS(=O)(=O)c2cccs2)ccc1O)Nc1cc(Cl)ccc1Cl	-5.6% (inactive)
Cc1noc(C)c1-c1nnc(-c2ccc(C(F)(F)F)cc2)o1	-9.9% (inactive)
CCc1cc(=O)[nH]c(SCc2ccc(C)cc2)n1	-15.8% (inactive)
CC1CCc2c(sc3[nH]c(=S)n(C)c(=O)c23)C1 (configuration not stated)	72.5% (active)
O=C(COC(=O)C1CCC(=O)N1)Nc1cc(Cl)ccc1Cl (configuration not stated)	-16.9% (inactive)
CNC(=O)CSc1nnc(-c2ccco2)n1-c1ccccc1	-16.7% (inactive)
Cc1ccc(-c2csc(=S)[nH]2)cc1	83.7% (active)
CCCn1c(SCC(N)=O)nc2c(c1=O)C1(CCCC1)Cc1ccccc1-2	-2.1% (inactive)
Cc1ccccc1NC(=O)C(=O)NNC(=O)COc1ccc2ccccc2c1	33.6% (active)
O=C(NN=C1c2ccccc2-c2ccccc21)c1ccccc1	0% (inactive)
COCCN1C(=O)c2oc3cc(C)c(C)cc3c(=O)c2C1c1ccc(O)cc1 (configuration not stated)	-0.6% (inactive)

Compound	activity change, less the hit threshold
NC(=O)c1ccsc1NC(=O)CS(=O)(=O)c1ccccc1	-4.3% (inactive)
Cc1ccc(C)c(NC(=S)c2nc3ccccc3s2)c1	-7.6% (inactive)
CCc1ccc(C(C)NC(=O)C2CCCC2)cc1 (configuration not stated)	14.8% (active)
CCOC(=O)Cc1csc(NC(=S)NC(=O)c2ccc(C)cc2)n1	-3.1% (inactive)
CC(C)Oc1cccc(C(=O)N2CCCC2)c1	-14% (inactive)
COc1cccc(OCC(=O)NNC(=O)C(=O)Nc2ccc(OC)cc2OC)c1	15.4% (active)
CCOC(=O)C(=CNc1ccc(OC)cc1[N+](=O)[O-])C(=O)OCC	-13.9% (inactive)
O=C(COc1ccc2ccccc2c1)NNC(=O)C(=O)Nc1ccccc1	47.2% (active)
C=CCn1c(SCC(=O)Nc2cccc(C)c2)nnc1-c1cnccn1	-26.8% (inactive)
O=C(NC(=S)Nc1ccccn1)c1cc(-c2ccccc2)nc2ccccc12	-12% (inactive)
CCC(=O)Nc1nnc(-c2ccccn2)o1	-22.5% (inactive)
CC(=O)Nc1ccc2nc(NC(=O)c3ccc([N+](=O)[O-])o3)sc2c1	-16.8% (inactive)
Cc1ccc(-c2cccc(C3CC=CC4C3C(=O)N(Cc3ccccc3)C4c3ccc4ccccc4c3)c2)cc1 (configuration not stated)	-15.4% (inactive)
COc1ccc(NC(=O)C(=O)NNC(=O)c2cccs2)c(OC)c1	30.8% (active)
CCOC(=O)NC(=O)/C(C#N)=N\Nc1ccc(Cl)cc1	-17.6% (inactive)
COc1ccc(-c2oc3ccccc3c(=O)c2OC(C)=O)cc1	7.3% (active)
S=c1[nH]cnc2scc(-c3ccc(Br)cc3)c12	4.9% (active)
CCCCOc1ccc(-c2c(C#N)c(N)[nH]c(=S)c2C#N)cc1	-10.1% (inactive)
COc1ccc(-n2nc(C)cc2Nc2ccccc2C(=O)O)cc1	21.8% (active)
COc1ccc(C(=O)CSc2nnc3ccc(-c4ccccn4)nn23)cc1	-17.4% (inactive)
COC(=O)Oc1ccc(/C=C/C(=O)OC(C)C)cc1OC(=O)OC	3% (active)
COCCNC(=O)CN(C(=O)c1ccc(N2CCCC2)nc1)c1ccccc1	-18.5% (inactive)
CCOC(=O)/C(C)=N/NC(=O)c1cccc([N+](=O)[O-])c1	5.2% (active)
CC1CCCC(C)N1S(=O)(=O)c1ccc(NC(=O)CCn2cnc3ccccc3c2=O)cc1 (configuration not stated)	-11.1% (inactive)
C/C(=N/NC(=O)c1cc2ccccc2cc1O)c1ccco1	72.8% (active)

Compound	activity change, less the hit threshold
S=c1[nH]cnc2scc(-c3ccccc3)c12	44.9% (active)
O=C(CNC1CCCCCC1)Nc1ccccc1N1CCOCC1	-21.6% (inactive)
CSc1nc(-c2ccccc2)[nH]c(=S)c1C(C)=O	72.6% (active)
C=C(C)CNC(=S)NN=C1c2ccccc2-c2ccccc21	-7.1% (inactive)
Cc1ccc2c(c1)c1nnc(SCC(=O)Nc3ccc(N(C)C)cc3)nc1n2CC(=O)O	-16.6% (inactive)
O=C(CCc1ccccc1)Nc1nnc(-c2ccccn2)o1	-17.4% (inactive)
COc1ccc(/C=N/NC(=O)c2ccncc2)cc1CN1CCCc2ccccc21	-22.8% (inactive)
CCOC(=O)CN1C(=O)SC(Nc2ccc(C)cc2)C1=O (configuration not stated)	-7% (inactive)
Cc1[nH]n(-c2ccccc2)c(=O)c1N=Nc1ccc(C(N)=O)cc1	-25.6% (inactive)
S=c1[nH]nc(-c2n[nH]c3c2CCC3)n1/N=C/C=C/c1ccccc1	-26.2% (inactive)
S=c1nc(COc2ccccc2)[nH]c2ccccc12	131% (active)
Cc1ccc(NC(=O)CN2C(=O)S/C(=C\c3cccn3-c3cccc(C(=O)O)c3)C2=O)c(C)c1	-17.1% (inactive)
OCCN1CCN(c2ncnc3c2sc2nc(N4CCOCC4)c4c(c23)CCC4)CC1	-19.1% (inactive)
Cc1ccc2c(CN3CCOCC3)cc(=O)oc2c1	-5.1% (inactive)
CS(=O)(=O)N1CCC(C(=O)Nc2c(F)cccc2F)CC1	-11.1% (inactive)
Nc1nc(O)c(N=Nc2ccc(S(N)(=O)=O)cc2)c(=O)[nH]1	-16.5% (inactive)
O=C(Nc1ccccc1C(=O)O)c1cccc(NC(=O)c2ccccc2Br)c1	-16% (inactive)
CC(NC(=O)C1CCN(S(=O)(=O)c2cccc3cccnc23)CC1)c1ccccc1 (configuration not stated)	0.9% (active)
COc1ccc(S(=O)(=O)Nc2cccnc2)cc1	-17.2% (inactive)
CN(C(=S)NC(=O)c1ccccc1)C1CCCCC1	2% (active)
CC(C)C(NC(=O)c1ccccc1)C(=O)N/N=C\c1ccco1 (configuration not stated)	-20.2% (inactive)
O=C(CNC(=S)NC(=O)c1ccc(Br)o1)c1ccccc1	-11.7% (inactive)
